High-throughput results from PubChem.
ELG1 DNA repair – qHTS screen for small molecules that inhibit ELG1-dependent DNA repair in human embryonic kidney (HEK293T) cells expressing luciferase-tagged ELG1 | 330,000 compounds, 2.3% hits | HEK293T ELG1-luciferase reporter, luminescence, 16 h; DNA damage induced by 5-fluorouridine | AID 504467, 2011 | Potency, µM (titrated, usually from 46.1 µM), for inactives: top-dose activity change, negative = inhibition, most hits filed as inhibitors; note: potency is the fitted concentration of half-maximal effect; % is set by controls: 0 for no effect and ±100 for the full control effect; nearly all actives have a fitted effect of over 55% in size
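In this reporter screen, reduction of luminescence relative to DMSO vehicle indicated activity. Compounds and 5-fluorouridine were added together to 2,000 cells per well, incubated for 16 hr at 37 °C, then developed with ONE-Glo.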
Nrf2 ARE act – qHTS of Nrf2 Activators; 410,000 compounds, 0.31% hits; Potency, µM (titrated, usually from 46.1 µM), without a hit: top-dose activation, actives largely listed as activators; AREc32 ARE-luciferase reporter (MCF7-derived line), luminescence, 24 h; note: potency is the fitted concentration of half-maximal effect; % of control where 0% means no effect; nearly all actives have a fitted effect of over 65% in size
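ARE-driven firefly luciferase activity in AREc32 cells measured after a 24 hr compound exposure at 37 deg C, using Steady-Glo reagent and a 30 min room-temperature hold.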
IL2 activator – qHTS of IL-2 Activators; IL-2 activation reporter assay, cell-based qHTS; stimulated with anti-CD3/CD4/CD28 beads; in transgenic mouse T cells; activation, % (series mostly up to about 46 µM); 360,000 compounds, 0.065% hits; in the data active = activation above about 50%; inconclusive = mostly about 30% to 49%; note: 0% is about no effect
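Unstimulated transgenic mouse T cells preincubated 60 min with compound, then stimulated with anti-CD3/anti-CD4-coated beads plus anti-CD28 for 18 h at 37 degrees C. IL-2 response read as EGFP and DsRed fluorescence by plate cytometry.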
BRCA1 expr act – qHTS Assay to Identify Small Molecule Activators of BRCA1 Expression; MCF7-BRCA1-FFLuc reporter, luminescence, 48 h; response scale: scaled: vehicle 0%, 10 µM genistein 100%; Potency, µM (titrated, usually from 46.1 µM), for the others: top-dose activation, most hits filed as activators; 380,000 compounds, 1.1% hits; note: potency is the fitted concentration of half-maximal effect; nearly all actives have a fitted effect of over 80% in size
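Quantitative HTS in MCF7 cells stably reporting BRCA1 expression via firefly luciferase. Compound treatment lasts 48 h at 37 °C in phenol-red free MEM. Activation is expressed relative to genistein at 10 microM and DMSO.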
Active calls of the source: *; ? = inconclusive; nt = not tested or not shown. Hits are enriched below; roughly 3.1% of the tested compounds scored in any of these assays. Unless noted, calls come from the whole dose curve; as a rule, active = well fitted curve in the direction sought with a large enough effect; inconclusive = small, poorly fitted or top-dose-only effect, or another doubt; inactive = no such curve, though single readings can be large; an effect the other way counts as inactive or inconclusive.

SMILES	ELG1 DNA repair	Nrf2 ARE act	IL2 activator	BRCA1 expr act
Cc1nc(NC(=O)Nc2ccc(Cl)cc2)sc1C	?	9.0%	0.4	5.62µM*
Nc1ccc(NC(=O)c2ccco2)c(Cl)c1	?	-0.3%	1.4	70.4%
Cc1ccc(C)[n+](CC(=O)c2ccc(-c3ccccc3)cc2)c1	7.3µM*	6.7%	-0.9	-17.4%
O=C(Nc1nc2ccc(S(=O)(=O)N3CCCC3)cc2s1)c1ccccn1	20.6µM*	0.2%	-0.3	63.2%
Cn1c(=O)n(C)c2cc(N3CCCCC3)c(NC(=O)c3c(F)cccc3F)cc21	nt	3.9%	nt	nt
Cc1ccc(C(C)C)c(OCC(=O)Nc2ccccc2N2CCN(C)CC2)c1	?	2.7%	-0.2	-70.4%
CCOC(=O)c1sc2nc(C)nc(N3CCN(S(=O)(=O)c4ccccc4)CC3)c2c1C	23.1µM*	-0.5%	0.3	0.1%
CCC(=O)Nc1cccc(C(=O)OCC(=O)c2ccccc2Cl)c1	?	-0.3%	-3.0	7.94µM*
CCc1nc2ccccc2n(CCOCCn2c(=O)c(CC)nc3ccccc32)c1=O	23.1µM*	-0.3%	-1.5	-32.8%
CCn1c(C)nc2cc(-c3nnc(-c4c(-c5ccccc5)noc4C)o3)ccc21	20.6µM*	0.2%	-3.9	-38.8%
CCC(=O)Nc1ccccc1C(=O)OCC(=O)c1ccccc1	?	6.4%	0.1	2µM*
CC(C)(C)OC(=O)NCc1ccc(NC(=O)c2nc[nH]c2C(=O)NCCN(CCNC(=O)c2[nH]cnc2C(=O)Nc2ccc(CNC(=O)OC(C)(C)C)cc2)CCNC(=O)c2[nH]cnc2C(=O)Nc2ccc(CNC(=O)OC(C)(C)C)cc2)cc1	7.2%	-0.6%	-0.5	0.0%
C/C(=N\Nc1ccccn1)c1ccc(N2CCOCC2)cc1	?	0.9%	-2.9	4.47µM*
O=C(Nc1ccccc1O)c1ccc(NC(=O)C2CC2)cc1	?	?	-3.8	1.78µM*
CC(C)C(=O)N1CCN(c2ccc(NC(=O)c3cccs3)cc2)CC1	?	-0.2%	1.2	-15.6%
O=C1C=C(NC2=CC3OC(c4ccccc4)OCC3OC2=O)CCC1 (configuration not stated)	13µM*	?	-0.2	-81.5%
Cc1nc(NC(=O)c2cccnc2Cl)sc1C	nt	7.2%	-0.5	3.16µM*
COC(=O)c1ccccc1NC(=O)Cn1c(=O)n(CCCC(=O)NCCc2ccc(OC)c(OC)c2)c(=O)c2ccccc21	nt	-0.7%	nt	12.5%
CC(=O)c1ccc(NC(=O)c2cc(C)nc3c2c(C)nn3-c2ccc(C)cc2)cc1	nt	3.6%	nt	nt
O=C(CC(=O)c1ccccc1)Nc1cc(C(F)(F)F)ccc1Cl	-16.2%	17.1%	-0.1	-21.9%
COc1ccc(OC)c(-c2csc(NC(=O)Cc3ccccc3OC)n2)c1	-8.7%	1.9%	-5.1	-5.5%
CCOc1ccc(NC(=O)c2ccc(F)cc2F)cc1	nt	3.0%	0.1	11.2µM*
O=C(NCCc1ccc([N+](=O)[O-])cc1)c1ccccc1	?	3.9%	0.1	40.3%
CCOc1ccccc1NC(=O)c1ccc(F)c(S(=O)(=O)N2CCC3(CC2)OCCO3)c1	20.6µM*	1.8%	-0.8	-15.7%
COc1ccc(/C=C/C(=O)c2c(O)cc(C)oc2=O)c(OC)c1	?	26.3%	172.1*	?
SMILES	ELG1 DNA repair	Nrf2 ARE act	IL2 activator	BRCA1 expr act
COC(=O)c1scc(-c2ccc(C)cc2)c1S(=O)(=O)Nc1cc(C)c(Cl)cc1OC	nt	11.2%	nt	nt
COc1cccc(/C=N/Nc2nc3ccccc3[nH]2)c1O	4.11µM*	6.4%	-1.1	-66.6%
COCCNC(=O)CN1N=C(c2ccc(OC)cc2)CCC1=O	-18.5%	-0.1%	2.4	-11.2%
COc1ccc(S(=O)(=O)N/N=C\c2ccc3c(c2)OCO3)c(OC)c1	?	0.3%	-2.9	-39.7%
CCOC(=O)C1=C(CN2CCN(c3ccc(Cl)cc3)CC2)NC(=O)NC1c1ccc(F)cc1 (configuration not stated)	nt	6.9%	nt	nt
Nc1cc(N)nc(SCCOc2ccccc2)n1	?	2.7%	0.0	12.6µM*
COc1ccc(Cn2c(SCc3ccc(C(=O)NC(C)C)cc3)nc3cccnc32)cc1	nt	-1.2%	nt	nt
Cc1cccc(NC(=S)NC(=O)c2ccco2)c1C	?	9.5%	0.0	92.3%
